The source of these data is PubChem BioAssay (NCATS).

Molecules are shown by their SMILES. Calls of active or inactive are those of the source. No rule for the calls is given here. Where only a bound is given, the exact number is not on record here.
Potency is read from the fitted curve at half-maximal effect.

For the test, the system named is HIV-1 nucleocapsid protein NCp7 (binding to TG oligonucleotide). Kind of test: HIV Nucleocapsid (AID 346).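 Also: potency is for inhibitors that block NC binding and lower polarization.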 The following applies: HIV-1 NC / fluorescein-TGTGTGTG probe, fluorescence polarization. The method in brief:
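NCp7 100 nM + fluorescein TG4xF 10 nM; Hepes pH 7.5/250mM NaCl/1uM ZnCl2/0.004% PEG 20000; 1 hr RT; FP, 45 s exposure; oligo-only wells as negative control.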
As to `COc1cccc(Cn2c(=O)c(-c3cc(F)cc(F)c3)nc3cncnc32)c1`, the Potency is > 20 µM (inactive).

On to `O=c1c(-c2cccc(F)c2)nc2cncnc2n1-c1ccccc1`, for which the Potency was > 20 µM (inactive). With `COc1ccc(-c2nc3cnc(N4CCNCC4)nc3n(Cc3cccc(OC)c3)c2=O)cc1`, the Potency was > 20 µM (inactive). In the case of `N#Cc1cccc(-c2ccc3ncnc(N4CCNCC4)c3c2)c1` it was > 20 µM (inactive). In the case of `COc1ccc(-c2nc3cnc(N(C)C)nc3n(CCc3ccccc3)c2=O)cc1` it was > 4 µM (inactive); in that of `COc1ccccc1CN1CCC2(CC1)CCN(C(=O)c1ccco1)CC2`, > 20 µM (inactive). In the case of `Cc1noc(C)c1C(=O)N1CCC[C@@]2(CCN(C(=O)Nc3cccc(F)c3)C2)C1` it was > 20 µM (inactive). On to `CC(=O)NCCNc1nc(-c2ccc(C(=O)N(C)C)cc2)nc2ccccc12`, for which the Potency was > 20 µM (inactive).

Take `CCNc1ncc2nc(-c3ccc(F)cc3)c(=O)n(-c3ccccc3)c2n1`: the Potency was > 20 µM (inactive). In the case of `Cc1cnc(CNc2ncncc2-c2ccccc2CN(C)C)cn1` it was > 20 µM (inactive).

On to `CNc1nc(-c2ccccc2CN(C)C)nc2ccccc12`, for which the Potency was > 20 µM (inactive).

As for `Cn1c(=O)c(CCc2ccccc2)nc2cnc(N3CCNCC3)nc21`, the Potency was > 20 µM (inactive). Take `CN(C)c1ccc(-c2nc(-n3ccnc3)c3ccccc3n2)cc1`: the Potency was > 20 µM (inactive). As to `O=C(c1cnccn1)N1CCC[C@@]2(CCN(Cc3ccccc3)C2)C1`, the Potency was > 20 µM (inactive). In the case of `CN(C)c1ncnc2ccc(-c3ccccc3C#N)cc12` it was > 20 µM (inactive); in that of `CN1CCN(c2ccnc(-c3ccc(N(C)C)cc3)n2)CC1`, > 20 µM (inactive). As to `COc1ccc(-n2c(=O)c(-c3cccs3)nc3cncnc32)cc1`, the Potency is > 20 µM (inactive). In the case of `CN1CCN(c2ncc3nc(-c4cn(C)c5ccccc45)c(=O)n(C[C@H]4CCCO4)c3n2)CC1` it was > 20 µM (inactive). In the case of `COc1ccc(Oc2ncc3nc(-c4ccccc4)c(=O)n(C[C@H]4CCCO4)c3n2)cc1` it was > 20 µM (inactive); in that of `Cn1cccc1C(=O)N1CCC2(CCCN(Cc3nccs3)C2)CC1`, > 20 µM (inactive). For `CN(C)C(=O)c1ccc(-c2ccc3ncnc(N(C)C)c3c2)cc1`, the Potency is > 20 µM (inactive). Consider `O=C(Oc1ccccc1)N1CCC2(CC1)CN(c1ccncc1)C2`, for which the Potency was > 20 µM (inactive). As to `COc1ccc(CNc2ncncc2-c2cccnc2)c(OC)c1`, the Potency was > 20 µM (inactive). In the case of `CN(C)C(=O)c1ccc(-c2nccc(-n3ccnc3)n2)cc1` it was > 20 µM (inactive); in that of `Cc1noc(C)c1C(=O)N1CCC2(CCN(C(=O)NC(C)C)CC2)CC1`, > 20 µM (inactive). In the case of `COc1ccc(Oc2ncc3ncc(=O)n(CCC#N)c3n2)cc1` it was > 20 µM (inactive); in that of `CCNc1ncc2ncc(=O)n(Cc3cccs3)c2n1`, > 20 µM (inactive). In the case of `O=C(c1ccco1)N1CCC[C@@]2(CCN(C(c3ccccc3)c3ccccc3)C2)C1` it was > 20 µM (inactive); in that of `COC(=O)N1CCC2(CCN(Cc3cc(C(F)(F)F)cc(C(F)(F)F)c3)CC2)CC1`, > 20 µM (inactive); in that of `COc1ccc2[nH]cc(CCNc3ccnc(-c4ccc5c(c4)OCO5)n3)c2c1`, > 20 µM (inactive). As to `O=c1c(-c2ccc(F)c(F)c2)nc2cncnc2n1-c1ccccc1`, the Potency is > 20 µM (inactive). In the case of `COc1ccccc1CCn1c(=O)c(-c2cccs2)nc2cncnc21` it was > 20 µM (inactive); in that of `O=c1c(-c2cccs2)nc2cncnc2n1-c1ccccc1`, 18.2 µM (inactive). In the case of `COc1ccccc1CNc1nc(-c2ccc(C(=O)N(C)C)cc2)nc2ccccc12` it was > 20 µM (inactive); in that of `COc1ccccc1CNc1cc(-c2ccccc2OC)ncn1`, > 20 µM (inactive); in that of `Cn1cccc1C(=O)N1CCC[C@@]2(CCN(c3cccc(-c4ccccc4)c3)C2)C1`, > 20 µM (inactive). In the case of `CC(=O)N1CCC[C@@]2(CCN(C(c3ccccc3)c3ccccc3)C2)C1` it was > 20 µM (inactive); in that of `O=C(c1cccc(F)c1)N1CCC2(CC1)CCN(c1ccccn1)CC2`, > 20 µM (inactive); in that of `O=C(c1csnn1)N1CCC[C@@]2(CCN(c3cccc(-c4ccccc4)c3)C2)C1`, > 20 µM (inactive). As for `COC(=O)N1CCC2(CCCN(c3ccccn3)C2)CC1`, the Potency was > 20 µM (inactive).
